# Source: publication PMC7862700, “An all-to-all approach to the identification of sequence-specific readers for epigenetic DNA modifications on cytosine”
# Assays:
# Assay in all cases: DAPPL (digital affinity profiling via proximity ligation, sequencing); 10 mM Tris-HCl pH 7.5, 50 mM NaCl, 1 mM DTT, 4% glycerol, room temperature, 30 min; GST-TFs on glutathione beads, 16-mer random dsDNA library, 0.1% formaldehyde crosslink after washing; high values mean tight binding
# FEV = target: T1, FEV (Homo sapiens, UniProt Q99581 1-238); settings: protein: recombinant; tags: N-terminal GST; dsDNA, one strand shown
# T1 sequence: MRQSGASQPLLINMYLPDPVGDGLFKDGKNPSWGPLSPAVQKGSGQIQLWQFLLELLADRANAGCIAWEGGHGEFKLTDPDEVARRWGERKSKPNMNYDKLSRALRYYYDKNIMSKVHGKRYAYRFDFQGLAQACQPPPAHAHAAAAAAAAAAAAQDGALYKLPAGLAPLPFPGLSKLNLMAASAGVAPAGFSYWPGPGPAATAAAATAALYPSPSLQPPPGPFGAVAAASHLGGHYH
# How it was run: (§1)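 Pools of DNA-barcoded human transcription factors, expressed in yeast as GST fusions on glutathione beads and combined with a tag-only sample, were incubated with 200 nmole of a 16-mer random double-stranded DNA library. Incubation took 30 min at room temperature in Tris/NaCl/DTT/glycerol buffer and was followed by washing, 0.1% formaldehyde crosslinking, proximity ligation (BsaI/T4 ligase, 1 h, 37 °C), PCR amplification and sequencing on an Illumina NextSeq500. Binding signal is the ratio of a hexamer's read frequency for a factor to its frequency for the tag-only sample.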
# ETV5 = ETV5 (Homo sapiens, UniProt P41161 1-510); settings: protein: recombinant; tags: N-terminal GST; dsDNA, one strand shown
# How it was run: as §1
# HSF1 = HSF1 (Homo sapiens, UniProt Q00613 1-529); settings: protein: recombinant; tags: N-terminal GST; chain copies: 3; dsDNA, one strand shown
# How it was run: as §1
# SPIC = target: T2, SPIC (Homo sapiens, UniProt Q8N5J4 1-248); settings: protein: recombinant; tags: N-terminal GST; dsDNA, one strand shown
# T2 sequence: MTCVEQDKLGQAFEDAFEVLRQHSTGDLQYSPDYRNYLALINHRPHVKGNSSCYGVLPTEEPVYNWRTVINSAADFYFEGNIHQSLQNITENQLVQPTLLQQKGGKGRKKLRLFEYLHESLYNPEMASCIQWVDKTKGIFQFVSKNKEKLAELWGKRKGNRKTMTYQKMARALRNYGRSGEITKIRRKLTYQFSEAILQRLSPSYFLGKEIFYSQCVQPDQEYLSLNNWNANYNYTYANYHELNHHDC
# How it was run: as §1
# ELF4 = ELF4 (Homo sapiens, UniProt Q99607 1-663); settings: protein: recombinant; tags: N-terminal GST; dsDNA, one strand shown
# How it was run: as §1
# ELK4 = target: T3, ELK4 (Homo sapiens, UniProt P28324-2 1-405); settings: protein: recombinant; tags: N-terminal GST; dsDNA, one strand shown
# T3 sequence: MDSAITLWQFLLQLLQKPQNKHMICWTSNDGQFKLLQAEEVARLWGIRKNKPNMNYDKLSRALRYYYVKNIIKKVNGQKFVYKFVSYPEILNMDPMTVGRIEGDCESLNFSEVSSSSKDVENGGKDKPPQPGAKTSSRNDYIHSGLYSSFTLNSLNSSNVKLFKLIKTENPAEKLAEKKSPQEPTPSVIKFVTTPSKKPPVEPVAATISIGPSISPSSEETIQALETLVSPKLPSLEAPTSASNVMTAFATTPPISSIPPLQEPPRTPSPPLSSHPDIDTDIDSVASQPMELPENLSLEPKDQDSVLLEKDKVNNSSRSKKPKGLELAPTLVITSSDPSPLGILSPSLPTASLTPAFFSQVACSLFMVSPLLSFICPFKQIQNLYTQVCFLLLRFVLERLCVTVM
# How it was run: as §1
# ETV2 = target: T4, ETV2 (Homo sapiens, UniProt O00321 1-342); settings: protein: recombinant; tags: N-terminal GST; dsDNA, one strand shown
# T4 sequence: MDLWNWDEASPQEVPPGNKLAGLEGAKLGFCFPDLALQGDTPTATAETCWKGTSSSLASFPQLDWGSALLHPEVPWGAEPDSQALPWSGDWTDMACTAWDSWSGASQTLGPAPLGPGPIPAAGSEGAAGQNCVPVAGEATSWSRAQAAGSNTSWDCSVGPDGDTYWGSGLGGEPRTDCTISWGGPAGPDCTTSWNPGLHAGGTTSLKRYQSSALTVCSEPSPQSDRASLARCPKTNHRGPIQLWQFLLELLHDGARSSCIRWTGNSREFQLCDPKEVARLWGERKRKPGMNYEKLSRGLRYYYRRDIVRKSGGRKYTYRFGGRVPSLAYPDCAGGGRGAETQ
# How it was run: as §1
# ELF3 = target: T5, ELF3 (Homo sapiens, UniProt P78545 1-371); settings: protein: recombinant; tags: N-terminal GST; dsDNA, one strand shown
# T5 sequence: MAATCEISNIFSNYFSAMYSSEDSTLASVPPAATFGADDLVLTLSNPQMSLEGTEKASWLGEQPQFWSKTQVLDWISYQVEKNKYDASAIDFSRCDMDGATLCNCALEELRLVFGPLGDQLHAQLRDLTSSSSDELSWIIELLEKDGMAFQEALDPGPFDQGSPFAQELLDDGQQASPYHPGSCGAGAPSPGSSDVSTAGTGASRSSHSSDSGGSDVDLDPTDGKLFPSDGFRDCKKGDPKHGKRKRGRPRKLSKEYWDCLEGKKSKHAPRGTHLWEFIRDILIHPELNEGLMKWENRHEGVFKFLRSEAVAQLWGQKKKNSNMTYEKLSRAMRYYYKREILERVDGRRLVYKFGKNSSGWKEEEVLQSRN
# How it was run: as §1
# CRX = CRX (Homo sapiens, UniProt O43186 1-299); settings: protein: recombinant; tags: N-terminal GST; dsDNA, one strand shown
# How it was run: as §1
# ETV1 = ETV1 (Homo sapiens, UniProt P50549 1-477); settings: protein: recombinant; tags: N-terminal GST; dsDNA, one strand shown
# How it was run: as §1
# ERF = target: T6, ERF (Homo sapiens, UniProt P50548 1-548); settings: protein: recombinant; tags: N-terminal GST; dsDNA, one strand shown
# T6 sequence: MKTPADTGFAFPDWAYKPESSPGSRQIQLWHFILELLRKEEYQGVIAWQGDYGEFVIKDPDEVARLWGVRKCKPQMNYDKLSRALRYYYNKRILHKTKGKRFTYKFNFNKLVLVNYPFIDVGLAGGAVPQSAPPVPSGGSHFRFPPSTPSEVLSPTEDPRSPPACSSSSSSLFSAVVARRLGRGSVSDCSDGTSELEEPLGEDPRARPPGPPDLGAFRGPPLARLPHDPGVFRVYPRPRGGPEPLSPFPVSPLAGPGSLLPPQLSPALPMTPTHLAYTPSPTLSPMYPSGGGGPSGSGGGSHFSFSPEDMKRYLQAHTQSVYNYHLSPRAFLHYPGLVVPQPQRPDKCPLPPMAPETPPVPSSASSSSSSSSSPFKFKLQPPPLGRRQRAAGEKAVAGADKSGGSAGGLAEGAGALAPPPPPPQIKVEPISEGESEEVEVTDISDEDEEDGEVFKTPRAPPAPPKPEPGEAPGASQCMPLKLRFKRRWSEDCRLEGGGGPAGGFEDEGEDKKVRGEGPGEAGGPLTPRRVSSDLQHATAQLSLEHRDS
# How it was run: as §1
# ETV3L = target: T7, ETV3L (Homo sapiens, UniProt Q6ZN32 1-361); settings: protein: recombinant; tags: N-terminal GST; dsDNA, one strand shown
# T7 sequence: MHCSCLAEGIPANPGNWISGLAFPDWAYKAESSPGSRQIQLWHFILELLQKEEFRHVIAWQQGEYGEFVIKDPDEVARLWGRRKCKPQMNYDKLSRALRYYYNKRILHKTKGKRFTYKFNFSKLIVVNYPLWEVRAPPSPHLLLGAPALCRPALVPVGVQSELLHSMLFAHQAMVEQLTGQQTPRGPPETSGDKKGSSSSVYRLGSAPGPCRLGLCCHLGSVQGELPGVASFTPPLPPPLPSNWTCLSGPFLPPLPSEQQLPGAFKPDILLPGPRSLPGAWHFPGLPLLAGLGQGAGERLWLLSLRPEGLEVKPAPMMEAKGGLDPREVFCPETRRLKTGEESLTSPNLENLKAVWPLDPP
# How it was run: as §1
# ETS2 = target: T8, ETS2 (Homo sapiens, UniProt P15036 1-469); settings: protein: recombinant; tags: N-terminal GST; dsDNA, one strand shown
# T8 sequence: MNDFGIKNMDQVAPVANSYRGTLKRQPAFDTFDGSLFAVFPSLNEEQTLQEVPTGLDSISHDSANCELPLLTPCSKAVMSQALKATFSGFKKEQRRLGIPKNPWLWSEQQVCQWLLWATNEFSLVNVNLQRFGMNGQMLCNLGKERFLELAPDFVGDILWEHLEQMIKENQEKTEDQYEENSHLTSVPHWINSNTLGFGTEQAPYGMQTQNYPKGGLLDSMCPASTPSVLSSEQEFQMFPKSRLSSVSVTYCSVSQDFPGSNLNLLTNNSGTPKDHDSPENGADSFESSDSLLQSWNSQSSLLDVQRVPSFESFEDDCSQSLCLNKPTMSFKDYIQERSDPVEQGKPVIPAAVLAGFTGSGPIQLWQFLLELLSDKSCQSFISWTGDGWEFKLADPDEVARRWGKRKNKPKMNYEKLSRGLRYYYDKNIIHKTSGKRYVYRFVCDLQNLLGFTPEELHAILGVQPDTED
# How it was run: as §1
# SPDEF = target: T9, SPDEF (Homo sapiens, UniProt O95238 1-335); settings: protein: recombinant; tags: N-terminal GST; dsDNA, one strand shown
# T9 sequence: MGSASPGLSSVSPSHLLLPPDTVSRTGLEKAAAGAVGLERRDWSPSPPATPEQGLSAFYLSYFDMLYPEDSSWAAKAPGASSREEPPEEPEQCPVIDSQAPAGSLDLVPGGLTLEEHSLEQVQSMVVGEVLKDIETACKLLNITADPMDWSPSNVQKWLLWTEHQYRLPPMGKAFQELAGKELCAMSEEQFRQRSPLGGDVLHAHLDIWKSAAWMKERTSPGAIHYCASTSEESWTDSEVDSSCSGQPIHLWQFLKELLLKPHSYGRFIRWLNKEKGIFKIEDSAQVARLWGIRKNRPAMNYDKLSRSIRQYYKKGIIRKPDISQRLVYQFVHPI
# How it was run: as §1
# ETV7 = target: T10, ETV7 (Homo sapiens, UniProt Q9Y603 1-341); settings: protein: recombinant; tags: N-terminal GST; dsDNA, one strand shown
# T10 sequence: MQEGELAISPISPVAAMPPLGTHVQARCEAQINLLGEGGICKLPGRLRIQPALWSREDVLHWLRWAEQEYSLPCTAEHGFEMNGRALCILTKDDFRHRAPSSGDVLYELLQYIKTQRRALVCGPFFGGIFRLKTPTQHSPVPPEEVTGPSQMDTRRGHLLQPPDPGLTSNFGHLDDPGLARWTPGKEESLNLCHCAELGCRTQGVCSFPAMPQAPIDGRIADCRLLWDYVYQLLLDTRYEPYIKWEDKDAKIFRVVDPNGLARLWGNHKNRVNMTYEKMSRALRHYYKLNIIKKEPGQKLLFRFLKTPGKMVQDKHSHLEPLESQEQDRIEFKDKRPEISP
# How it was run: as §1
# ELF5 = target: T11, ELF5 (Homo sapiens, UniProt Q9UKW6-2 1-255); settings: protein: recombinant; tags: N-terminal GST; dsDNA, one strand shown
# T11 sequence: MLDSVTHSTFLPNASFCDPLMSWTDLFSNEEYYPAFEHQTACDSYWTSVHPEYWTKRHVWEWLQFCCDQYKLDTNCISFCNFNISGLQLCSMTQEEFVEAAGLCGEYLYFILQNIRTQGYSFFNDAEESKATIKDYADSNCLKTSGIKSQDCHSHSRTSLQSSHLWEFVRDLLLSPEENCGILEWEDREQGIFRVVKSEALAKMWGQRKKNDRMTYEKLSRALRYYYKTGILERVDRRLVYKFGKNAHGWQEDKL
# How it was run: as §1
# ETV3 = target: T12, ETV3 (Homo sapiens, UniProt P41162-2 1-143); settings: protein: recombinant; tags: N-terminal GST; dsDNA, one strand shown
# T12 sequence: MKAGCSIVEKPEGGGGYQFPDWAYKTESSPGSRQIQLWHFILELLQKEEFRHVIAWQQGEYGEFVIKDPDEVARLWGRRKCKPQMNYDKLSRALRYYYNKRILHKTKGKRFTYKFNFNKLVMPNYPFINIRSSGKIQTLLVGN
# How it was run: as §1
# ETV6 = ETV6 (Homo sapiens, UniProt P41212 1-452); settings: protein: recombinant; tags: N-terminal GST; dsDNA, one strand shown
# How it was run: as §1
# ETV5, sequence (P41161 whole entry): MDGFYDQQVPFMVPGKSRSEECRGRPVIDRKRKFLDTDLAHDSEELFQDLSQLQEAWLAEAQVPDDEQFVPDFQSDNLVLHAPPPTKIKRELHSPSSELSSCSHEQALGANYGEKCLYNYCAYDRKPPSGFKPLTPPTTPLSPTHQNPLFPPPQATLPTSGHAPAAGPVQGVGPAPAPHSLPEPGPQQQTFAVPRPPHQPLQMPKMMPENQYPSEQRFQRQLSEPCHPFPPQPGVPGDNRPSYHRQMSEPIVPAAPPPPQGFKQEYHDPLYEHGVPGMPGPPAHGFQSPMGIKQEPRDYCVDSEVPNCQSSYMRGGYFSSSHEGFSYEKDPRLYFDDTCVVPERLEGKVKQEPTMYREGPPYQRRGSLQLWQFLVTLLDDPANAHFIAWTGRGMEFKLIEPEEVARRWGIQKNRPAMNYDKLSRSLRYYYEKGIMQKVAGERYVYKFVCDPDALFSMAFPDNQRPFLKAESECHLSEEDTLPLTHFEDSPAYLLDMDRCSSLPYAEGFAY
# CRX, sequence (O43186 whole entry): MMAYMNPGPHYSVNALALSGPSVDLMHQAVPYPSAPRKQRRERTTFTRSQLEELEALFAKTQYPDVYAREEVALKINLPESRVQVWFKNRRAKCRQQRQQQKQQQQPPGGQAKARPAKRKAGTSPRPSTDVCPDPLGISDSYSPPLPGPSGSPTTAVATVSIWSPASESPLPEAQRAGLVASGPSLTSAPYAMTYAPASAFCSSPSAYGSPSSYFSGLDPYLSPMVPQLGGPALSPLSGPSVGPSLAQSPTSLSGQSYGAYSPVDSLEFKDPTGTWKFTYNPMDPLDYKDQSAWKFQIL
# ELF4, sequence (Q99607 whole entry): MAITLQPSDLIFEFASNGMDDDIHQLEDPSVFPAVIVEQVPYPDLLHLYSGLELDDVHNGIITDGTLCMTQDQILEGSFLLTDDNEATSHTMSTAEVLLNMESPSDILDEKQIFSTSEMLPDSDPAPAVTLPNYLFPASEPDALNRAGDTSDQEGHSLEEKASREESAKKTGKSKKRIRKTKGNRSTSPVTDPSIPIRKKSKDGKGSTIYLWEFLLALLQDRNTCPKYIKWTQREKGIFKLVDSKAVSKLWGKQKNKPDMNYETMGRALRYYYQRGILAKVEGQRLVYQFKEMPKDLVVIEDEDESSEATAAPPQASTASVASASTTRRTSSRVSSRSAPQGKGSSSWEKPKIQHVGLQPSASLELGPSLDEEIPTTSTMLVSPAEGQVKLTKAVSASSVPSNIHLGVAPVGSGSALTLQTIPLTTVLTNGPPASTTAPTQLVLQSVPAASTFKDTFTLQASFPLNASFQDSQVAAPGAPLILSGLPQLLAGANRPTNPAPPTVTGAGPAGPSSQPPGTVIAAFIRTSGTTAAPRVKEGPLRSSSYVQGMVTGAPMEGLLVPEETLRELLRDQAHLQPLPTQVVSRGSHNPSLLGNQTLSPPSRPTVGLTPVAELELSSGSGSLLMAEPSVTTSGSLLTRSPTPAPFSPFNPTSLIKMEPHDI
# ETV6, sequence (P41212 whole entry): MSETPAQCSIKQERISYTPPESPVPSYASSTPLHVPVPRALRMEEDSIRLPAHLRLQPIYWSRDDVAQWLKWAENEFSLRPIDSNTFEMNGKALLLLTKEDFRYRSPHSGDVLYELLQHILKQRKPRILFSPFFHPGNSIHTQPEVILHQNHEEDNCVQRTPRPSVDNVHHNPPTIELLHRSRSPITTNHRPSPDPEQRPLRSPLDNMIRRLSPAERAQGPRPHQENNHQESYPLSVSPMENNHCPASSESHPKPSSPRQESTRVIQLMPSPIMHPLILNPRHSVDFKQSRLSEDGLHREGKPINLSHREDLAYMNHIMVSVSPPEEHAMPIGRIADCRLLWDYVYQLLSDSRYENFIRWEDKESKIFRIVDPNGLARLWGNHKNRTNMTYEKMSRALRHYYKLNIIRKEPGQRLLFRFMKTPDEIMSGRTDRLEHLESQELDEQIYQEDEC
# HSF1, sequence (Q00613 whole entry): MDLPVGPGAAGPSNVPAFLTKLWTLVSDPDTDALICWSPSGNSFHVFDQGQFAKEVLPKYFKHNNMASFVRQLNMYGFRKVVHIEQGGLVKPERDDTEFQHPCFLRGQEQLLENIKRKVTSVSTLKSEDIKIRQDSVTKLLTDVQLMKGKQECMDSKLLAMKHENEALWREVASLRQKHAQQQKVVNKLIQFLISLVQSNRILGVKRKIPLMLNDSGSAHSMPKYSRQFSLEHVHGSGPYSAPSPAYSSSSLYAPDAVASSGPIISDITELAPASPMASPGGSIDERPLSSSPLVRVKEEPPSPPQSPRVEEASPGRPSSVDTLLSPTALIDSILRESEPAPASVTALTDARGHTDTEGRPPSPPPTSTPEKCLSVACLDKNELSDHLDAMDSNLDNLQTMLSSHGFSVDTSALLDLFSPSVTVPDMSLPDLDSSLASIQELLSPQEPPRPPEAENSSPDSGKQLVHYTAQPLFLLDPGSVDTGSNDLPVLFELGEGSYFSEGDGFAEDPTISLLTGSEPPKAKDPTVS
# ETV1, sequence (P50549 whole entry): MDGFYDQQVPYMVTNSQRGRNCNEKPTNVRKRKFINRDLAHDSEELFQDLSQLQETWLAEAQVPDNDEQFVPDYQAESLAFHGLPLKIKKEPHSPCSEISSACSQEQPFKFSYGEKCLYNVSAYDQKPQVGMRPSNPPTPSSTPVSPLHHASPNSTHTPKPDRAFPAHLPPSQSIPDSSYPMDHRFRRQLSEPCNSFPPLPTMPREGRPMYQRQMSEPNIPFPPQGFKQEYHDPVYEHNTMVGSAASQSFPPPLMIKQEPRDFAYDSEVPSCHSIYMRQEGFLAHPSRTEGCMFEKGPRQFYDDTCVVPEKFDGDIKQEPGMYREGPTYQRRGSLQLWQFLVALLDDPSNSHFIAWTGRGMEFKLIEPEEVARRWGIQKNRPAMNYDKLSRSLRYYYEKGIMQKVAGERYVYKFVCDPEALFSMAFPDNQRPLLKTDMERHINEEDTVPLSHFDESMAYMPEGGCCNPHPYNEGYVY
sequence,measurement,setting,value
TGACTC,binding signal,FEV,"1.36 fold enrichment (6-mer frequency, TF over GST control)"
same,binding signal,ETV5,"1.24 fold enrichment (6-mer frequency, TF over GST control)"
same,binding signal,HSF1,"1.1 fold enrichment (6-mer frequency, TF over GST control)"
same,binding signal,SPIC,"1.48 fold enrichment (6-mer frequency, TF over GST control)"
same,binding signal,ELF4,"1.35 fold enrichment (6-mer frequency, TF over GST control)"
same,binding signal,ELK4,"1.31 fold enrichment (6-mer frequency, TF over GST control)"
same,binding signal,ETV2,"1.31 fold enrichment (6-mer frequency, TF over GST control)"
same,binding signal,ELF3,"1.36 fold enrichment (6-mer frequency, TF over GST control)"
same,binding signal,CRX,"1.07 fold enrichment (6-mer frequency, TF over GST control)"
same,binding signal,ETV1,"1.33 fold enrichment (6-mer frequency, TF over GST control)"
same,binding signal,ERF,"1.21 fold enrichment (6-mer frequency, TF over GST control)"
same,binding signal,ETV3L,"1.21 fold enrichment (6-mer frequency, TF over GST control)"
same,binding signal,ETS2,"1.38 fold enrichment (6-mer frequency, TF over GST control)"
same,binding signal,SPDEF,"1.27 fold enrichment (6-mer frequency, TF over GST control)"
same,binding signal,ETV7,"1.41 fold enrichment (6-mer frequency, TF over GST control)"
same,binding signal,ELF5,"1.28 fold enrichment (6-mer frequency, TF over GST control)"
same,binding signal,ETV3,"1.32 fold enrichment (6-mer frequency, TF over GST control)"
same,binding signal,ETV6,"1.28 fold enrichment (6-mer frequency, TF over GST control)"
